The record followed here is PubChem BioAssay (Tox21).

Where “and” joins values, the source holds several entries; their conditions need not be identical. Equal values may be shown once. Records with an inconclusive call do not appear. A call without a number means that no potency is given here. The source holds several records for some structures; these can differ, active in one and inactive in another. Calls of active or inactive are those of the source. Calls come from the whole dose curve; as a rule, active = well fitted curve in the direction sought with a large enough effect in the repeat runs; inconclusive = weak or mixed curves; inactive = no such curve, though single readings can be large; an effect the other way counts as inactive or inconclusive.
Note: nearly all actives have a fitted effect of over 50% in size.
Potency is the fitted concentration of half-maximal effect.

Chain of Voltage-gated inwardly rectifying potassium channel KCNH2 (Homo sapiens) (Q12809 whole entry, looked up): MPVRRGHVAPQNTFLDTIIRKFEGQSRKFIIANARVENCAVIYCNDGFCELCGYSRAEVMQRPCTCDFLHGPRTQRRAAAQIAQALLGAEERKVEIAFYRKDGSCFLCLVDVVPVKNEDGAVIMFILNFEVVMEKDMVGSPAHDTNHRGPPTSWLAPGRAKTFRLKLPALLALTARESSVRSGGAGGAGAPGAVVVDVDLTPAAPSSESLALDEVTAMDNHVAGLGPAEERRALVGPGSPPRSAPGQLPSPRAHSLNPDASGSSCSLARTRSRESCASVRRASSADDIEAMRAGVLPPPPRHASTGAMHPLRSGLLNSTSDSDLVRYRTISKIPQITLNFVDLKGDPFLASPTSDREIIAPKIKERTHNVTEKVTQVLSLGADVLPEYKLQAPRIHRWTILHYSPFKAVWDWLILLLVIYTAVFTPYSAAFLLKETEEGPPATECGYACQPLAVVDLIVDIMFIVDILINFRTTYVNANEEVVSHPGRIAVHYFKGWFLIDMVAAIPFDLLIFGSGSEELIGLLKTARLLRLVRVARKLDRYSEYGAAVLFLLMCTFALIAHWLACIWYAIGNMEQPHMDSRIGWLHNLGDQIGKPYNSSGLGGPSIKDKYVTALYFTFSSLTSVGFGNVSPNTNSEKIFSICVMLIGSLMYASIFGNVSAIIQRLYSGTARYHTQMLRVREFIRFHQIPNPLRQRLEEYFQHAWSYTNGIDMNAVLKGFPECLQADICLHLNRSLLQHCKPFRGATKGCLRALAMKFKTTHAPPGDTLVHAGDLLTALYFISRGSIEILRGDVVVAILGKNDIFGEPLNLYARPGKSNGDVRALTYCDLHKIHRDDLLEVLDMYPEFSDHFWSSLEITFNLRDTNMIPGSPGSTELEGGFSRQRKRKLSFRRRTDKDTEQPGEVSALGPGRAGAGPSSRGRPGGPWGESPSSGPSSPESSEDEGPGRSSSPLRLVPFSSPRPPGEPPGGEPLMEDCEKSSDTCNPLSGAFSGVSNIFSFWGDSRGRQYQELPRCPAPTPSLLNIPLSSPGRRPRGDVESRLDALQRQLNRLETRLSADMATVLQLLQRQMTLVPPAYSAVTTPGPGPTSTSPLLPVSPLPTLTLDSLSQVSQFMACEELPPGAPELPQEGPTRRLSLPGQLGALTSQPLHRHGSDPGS
Chain of Cytochrome P450 1A2 (Homo sapiens) (P05177 whole entry, looked up): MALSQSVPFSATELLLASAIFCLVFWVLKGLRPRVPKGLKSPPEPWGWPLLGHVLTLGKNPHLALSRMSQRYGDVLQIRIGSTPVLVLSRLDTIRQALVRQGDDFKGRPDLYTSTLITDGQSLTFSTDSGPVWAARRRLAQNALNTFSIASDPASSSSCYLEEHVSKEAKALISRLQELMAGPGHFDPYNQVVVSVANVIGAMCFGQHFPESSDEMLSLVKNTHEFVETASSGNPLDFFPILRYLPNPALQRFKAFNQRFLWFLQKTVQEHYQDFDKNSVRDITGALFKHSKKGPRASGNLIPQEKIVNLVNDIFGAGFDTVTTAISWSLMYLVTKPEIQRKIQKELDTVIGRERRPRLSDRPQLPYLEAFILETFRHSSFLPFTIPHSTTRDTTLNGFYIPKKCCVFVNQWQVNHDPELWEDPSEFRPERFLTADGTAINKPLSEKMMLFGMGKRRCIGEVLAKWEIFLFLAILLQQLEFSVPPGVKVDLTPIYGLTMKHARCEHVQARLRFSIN

For one assay, the target named is Cytochrome P450 1A2 (Homo sapiens) (UniProt P05177). The experiment in a line: Cytochrome P450 Family 1 Subfamily A Member 2 (CYP1A2) small molecule antagonists: luciferase reporter qHTS assay (AID 1671199). To be noted: P450-Glo CYP1A2 enzyme, luciferin luminescence, 1 h; series mostly up to 115 µM. The essentials:
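Read-out is luminescence from luciferin detection reagent (20 min) proportional to CYP1A2 activity; compounds in DMSO preincubated 10 min with enzyme and proluciferin substrate, then NADPH regeneration solution, 1 h, room temperature.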
(In a reporter assay the amount or activity of a reporter protein is the signal.)
Regarding `CCCOCCO`, the Potency result is “inactive”.

Consider `CC(=O)Oc1ccc(C(c2ccc(OC(C)=O)cc2)c2ccccn2)cc1`, for which the Potency result was “inactive”. On to `COc1ccc2nc(N)sc2c1`, for which the Potency was 22.5 µM (active) and 31.7 µM (active).

As for `COCCOCCOCCO`, the Potency entry was “inactive”. Turning to `CC1(C)NC(=O)N(c2ccc([N+](=O)[O-])c(C(F)(F)F)c2)C1=O`, the Potency was 11.2 µM (active) and 12.3 µM (active). In the case of `CC1(C)O[C@@H]2C[C@H]3[C@@H]4C[C@H](F)C5=CC(=O)C=C[C@]5(C)[C@@]4(F)[C@@H](O)C[C@]3(C)[C@]2(C(=O)CO)O1`, the Potency entry was “inactive”. Take `Cc1ccc([N+](=O)[O-])c(C)c1`: the Potency result was “inactive”. Turning to `C/C=C/C(=O)N(CC)c1ccccc1C`, the Potency is 31.7 µM (active) and inactive. On the same count and under the same terms, the result for `O=C1CCc2ccccc2O1` reads “inactive”; that for `OC[C@H]1O[C@@H]2O[C@H]3[C@H](O)[C@@H](O)[C@@H](O[C@H]4[C@H](O)[C@@H](O)[C@@H](O[C@H]5[C@H](O)[C@@H](O)[C@@H](O[C@H]6[C@H](O)[C@@H](O)[C@@H](O[C@H]7[C@H](O)[C@@H](O)[C@@H](O[C@H]1[C@H](O)[C@H]2O)O[C@@H]7CO)O[C@@H]6CO)O[C@@H]5CO)O[C@@H]4CO)O[C@@H]3CO`, “inactive”; that for `Brc1nc2ccccc2s1`, 31.6 µM (active) and 14.2 µM (active). For `IC(I)I`, the Potency is 25.2 µM (active). Consider `Nc1ccc2c(c1)C(=O)c1ccccc1C2=O`, for which the Potency is 220 nM (active) and 252 nM (active). As for `CC/C=C\C/C=C\C/C=C\CCCCCCCC(=O)O`, the Potency result was “inactive”. On to `C1COCCN1`, for which the Potency result was “inactive”.

As to `CC1(C)OC(=O)NC1=O`, the Potency result was “inactive”. `Cc1ccc(S(=O)(=O)NCl)cc1`: the Potency result is “inactive and 75.1 µM (active)”. On to `c1ccc2c(c1)ccc1cc3c(ccc4ccccc43)cc12`, for which the Potency is 24.9 µM (active). Consider `CC(C)[C@@H]1CC[C@@H](C)CC1=O`, for which the Potency is 30.9 µM (active). As for `CC(=O)Nc1ccc2c(c1)Cc1cc(NC(C)=O)ccc1-2`, the Potency result is “inactive”.

In the case of `O=[Se](O)O`, the Potency result is “inactive and 13.6 µM (active)”. Take `CC(=O)O[C@]1(C(C)=O)CC[C@H]2[C@@H]3C=C(Cl)C4=CC(=O)CC[C@]4(C)[C@H]3CC[C@@]21C`: the Potency result was “inactive”. Regarding `CC[C@]12CCCN3CCc4c(n(c5ccccc45)[C@@](O)(C(=O)OC)C1)[C@@H]32`, the Potency result is “inactive”. The same measure, in the same setting: as for `CC(=O)O[C@]1(C(C)=O)CC[C@H]2[C@@H]3C=C(C)C4=CC(=O)CC[C@]4(C)[C@H]3CC[C@@]21C`, the entry is “inactive”; as for `C=C1C[C@H]2[C@@H]3C=C(C)C4=CC(=O)CC[C@]4(C)[C@H]3CC[C@]2(C)[C@@]1(OC(C)=O)C(C)=O`, “inactive”. On to `CCCCCCCCCCCCO`, for which the Potency result is “inactive and 27.9 µM (active)”. Regarding `CC1=CC(C)(C)Nc2ccccc21`, the Potency entry is “inactive”.

Take `C=CCCCCCCCCCC`: the Potency result is “inactive”. In the case of `CC(=O)Oc1c(C)c(C)c2c(c1C)CC[C@@](C)(CCC[C@H](C)CCC[C@H](C)CCCC(C)C)O2`, the Potency result is “inactive”. `Cc1ccc(C(C)(C)C)c(O)c1`: the Potency is 71 µM (active). The same measure, in the same setting: as for `C=CCNCC=C`, the entry is “inactive and 39.9 µM (active)”. For `Nc1cc(Cl)c(N)c(Cl)c1`, the Potency is 15.8 µM (active) and 35.6 µM (active). `CCc1cccc2c3c([nH]c12)C(CC)(CC(=O)O)OCC3` (stereo unspecified): the Potency entry was “inactive”. In the case of `Nc1cc([N+](=O)[O-])ccc1C(=O)O`, the Potency result is “inactive”. On to `Clc1ccc(Sc2cc(Cl)c(Cl)cc2Cl)cc1`, for which the Potency was 11 µM (active) and 3.99 µM (active).

Another assay concerns the target Voltage-gated inwardly rectifying potassium channel KCNH2 (Homo sapiens) (UniProt Q12809). The experiment in a line: Human Ether-a-go-go-Related Gene (hERG) channel small molecule antagonists: fluorescence cell-based qHTS assay (AID 1671200). To be noted: hERG-U2OS cells, FluxOR thallium flux fluorescence; series mostly up to 76.8 µM. The method in brief: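 Read-out: thallium influx as a surrogate for potassium, tracked as fluorescence (480 nm ex/540 nm em) every second for 2 min after Stimulus Buffer addition in dye-loaded hERG-U2OS cells.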
On the technique in general: Block of hERG is tested as a sign of cardiac risk.
Turning to `CCCOCCO`, the Potency entry was “inactive”. As for `CC(=O)Oc1ccc(C(c2ccc(OC(C)=O)cc2)c2ccccn2)cc1`, the Potency result is “inactive”.

Turning to `COCCOCCOCCO`, the Potency result is “inactive”. Regarding `CC1(C)O[C@@H]2C[C@H]3[C@@H]4C[C@H](F)C5=CC(=O)C=C[C@]5(C)[C@@]4(F)[C@@H](O)C[C@]3(C)[C@]2(C(=O)CO)O1`, the Potency result is “inactive”.

As to `Cc1ccc([N+](=O)[O-])c(C)c1`, the Potency result was “inactive”. Take `C/C=C/C(=O)N(CC)c1ccccc1C`: the Potency result is “inactive”.

Regarding `O=C1CCc2ccccc2O1`, the Potency entry was “inactive”. For `OC[C@H]1O[C@@H]2O[C@H]3[C@H](O)[C@@H](O)[C@@H](O[C@H]4[C@H](O)[C@@H](O)[C@@H](O[C@H]5[C@H](O)[C@@H](O)[C@@H](O[C@H]6[C@H](O)[C@@H](O)[C@@H](O[C@H]7[C@H](O)[C@@H](O)[C@@H](O[C@H]1[C@H](O)[C@H]2O)O[C@@H]7CO)O[C@@H]6CO)O[C@@H]5CO)O[C@@H]4CO)O[C@@H]3CO`, the Potency result is “inactive”.

Take `Nc1ccc2c(c1)C(=O)c1ccccc1C2=O`: the Potency result was “inactive”. Consider `CC/C=C\C/C=C\C/C=C\CCCCCCCC(=O)O`, for which the Potency result is “inactive”. In the case of `C1COCCN1`, the Potency entry is “inactive”. In the case of `Cc1ccc(S(=O)(=O)NCl)cc1`, the Potency result is “inactive”. On to `c1ccc2c(c1)ccc1cc3c(ccc4ccccc43)cc12`, for which the Potency result was “inactive”.

As for `CC(C)[C@@H]1CC[C@@H](C)CC1=O`, the Potency entry was “inactive”. Same read-out and setting: as for `CC(=O)Nc1ccc2c(c1)Cc1cc(NC(C)=O)ccc1-2`, the entry is “inactive”. As for `O=[Se](O)O`, the Potency result was “inactive”. With `CC(=O)O[C@]1(C(C)=O)CC[C@H]2[C@@H]3C=C(Cl)C4=CC(=O)CC[C@]4(C)[C@H]3CC[C@@]21C`, the Potency result is “inactive”. Same read-out and setting: as for `CC[C@]12CCCN3CCc4c(n(c5ccccc45)[C@@](O)(C(=O)OC)C1)[C@@H]32`, the figure is 692 nM (active) and 1.69 µM (active); as for `CC(=O)O[C@]1(C(C)=O)CC[C@H]2[C@@H]3C=C(C)C4=CC(=O)CC[C@]4(C)[C@H]3CC[C@@]21C`, “inactive”.

As to `CCCCCCCCCCCCO`, the Potency result was “inactive”.

Turning to `CC1=CC(C)(C)Nc2ccccc21`, the Potency result is “inactive”. Turning to `C=CCCCCCCCCCC`, the Potency result was “inactive”. For `CC(=O)Oc1c(C)c(C)c2c(c1C)CC[C@@](C)(CCC[C@H](C)CCC[C@H](C)CCCC(C)C)O2`, the Potency result was “inactive”. `C=CCNCC=C`: the Potency entry was “inactive”. Regarding `Nc1cc(Cl)c(N)c(Cl)c1`, the Potency entry was “inactive”. For `CCc1cccc2c3c([nH]c12)C(CC)(CC(=O)O)OCC3` (stereo unspecified), the Potency result is “inactive”.
